This is a sample that favours compounds with a hit; in the whole collection about 3.5% have one here.
MITF primary: MITF inhibitors, primary screen, biochemical, AlphaScreen, human; Microphthalmia-associated transcription factor (Homo sapiens), O75030; AlphaScreen MITF homodimerization, bead proximity signal; inhibition, % at 2.6 µM; 650,000 compounds, 0.91% hits; in the data active = inhibition above about 50%;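 also: 0% = vehicle wells with protein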
Target sequence (O75030 whole entry, looked up): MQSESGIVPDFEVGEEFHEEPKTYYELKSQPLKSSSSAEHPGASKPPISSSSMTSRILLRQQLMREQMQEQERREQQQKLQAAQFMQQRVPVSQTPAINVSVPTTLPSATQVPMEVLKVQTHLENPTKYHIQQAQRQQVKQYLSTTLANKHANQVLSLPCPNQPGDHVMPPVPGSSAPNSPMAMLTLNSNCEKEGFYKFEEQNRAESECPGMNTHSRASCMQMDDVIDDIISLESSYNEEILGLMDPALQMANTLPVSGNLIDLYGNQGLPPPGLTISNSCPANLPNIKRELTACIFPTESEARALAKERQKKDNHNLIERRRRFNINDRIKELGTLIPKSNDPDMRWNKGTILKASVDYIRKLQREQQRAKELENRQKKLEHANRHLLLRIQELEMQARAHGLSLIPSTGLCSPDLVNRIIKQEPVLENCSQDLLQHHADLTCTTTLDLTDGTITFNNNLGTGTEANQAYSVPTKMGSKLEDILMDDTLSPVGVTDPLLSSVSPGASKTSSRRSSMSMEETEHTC
TEAD-YAP inh: TEAD-YAP interaction inhibition, primary screen, TEAD-YAP interaction inhibitor project, luminescence, HEK-TIYL cells; TEAD-Gal4/YAP UAS-luciferase luminescence; inhibition, % at 9.12 µM; 640,000 compounds, 1.4% hits; AID 1259422, 2018; in the data active = inhibition above about 32%;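 also: 0% = median of test compound wells and 100% = reference inhibitor wells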
FBW7 activator: FBW7 E3 ligase activators, primary screen, biochemical, AlphaScreen, human; F-box/WD repeat-containing protein 7 (Homo sapiens), Q969H0; AlphaScreen FBW7–phospho-cyclin E peptide binding, activator screen; normalized activity (activation), % at 26.1 µM; 650,000 compounds, 0.13% hits; in the data active = normalized activity above about 1.9%;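 also: purified mutant Fbw7 with reduced substrate affinity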
GPR151 activ: activators of human GPR151, primary screen, cell-based, PathHunter beta-arrestin, luminescence | G-protein coupled receptor 151 (Homo sapiens), Q8TDV0 | PathHunter beta-arrestin GPR151 cells | activation, % at 11.2 µM | 650,000 compounds, 1% hits | AID 1508602, 2020; in the data active = activation above about 4.9%;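 also: 0% = median of compound wells and 100% = cells with positive control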
MITF confirm: MITF inhibitors, retest of hits, confirmation, biochemical, AlphaScreen, triplicate; shares compounds with MITF primary; AlphaScreen MITF homodimerization, biotin/His-MITF beads; inhibition, % at 2.6 µM; 4,700 compounds, 16% hits;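 active = inhibition above a cutoff derived from the DMSO control wells, cut at about 28% in these data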;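 also: 0% = MITF dimer wells with DMSO only; inhibitors lower the bead chemiluminescence by keeping MITF from dimerizing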
AlphaScreen intf2: AlphaScreen optical interference compounds, counter-screen for MITF inhibitor project, biochemical, triplicate | shares compounds with MITF primary | LysRS AlphaScreen counterscreen, signal interference | inhibition, % at 2.6 µM | 4,700 compounds, 7.6% hits | AID 1259376, 2018;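 active = inhibition above a cutoff derived from the DMSO control wells, cut at about 30% in these data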
Starred values were filed as active, the others as inactive.

COc1cc(CN2CCN(Cc3ccc(F)cc3)CC2)cc(OC)c1OC was read as MITF primary 84*, TEAD-YAP inh -2, FBW7 activator 0, GPR151 activ 1, MITF confirm 13 and AlphaScreen intf2 10.
CCc1cccc(NC(=O)C2CCC(CNc3c(N4CCOCC4)c(=O)c3=O)CC2)c1 (centres undefined) was read as MITF primary -21, TEAD-YAP inh 1, FBW7 activator 0 and GPR151 activ 0.
COc1cc(OC)cc(C(=O)N2CCN(C3CCN(Cc4ccccc4)CC3)CC2)c1 was read as MITF primary 59*, TEAD-YAP inh 0, FBW7 activator 0, GPR151 activ -3, MITF confirm 1 and AlphaScreen intf2 -3.
COc1cc(C(=O)NCc2cccc(CNC(=O)c3cc(OC)c(OC)c(OC)c3)c2)cc(OC)c1OC was read as MITF primary -5, TEAD-YAP inh -3, FBW7 activator 0 and GPR151 activ 1.
COc1cccc(CN2CCN(Cc3ccco3)[C@@H](C)C2)c1 was read as MITF primary 3, TEAD-YAP inh 2, FBW7 activator 0 and GPR151 activ -1.
Screening CC1=C(C(=O)N2CCCCC2)C(c2ccc(C)c([N+](=O)[O-])c2)C2=C(CC(C)(C)CC2=O)N1 (centres undefined) returned MITF primary 3, TEAD-YAP inh -1, FBW7 activator 0 and GPR151 activ 0.
For CCOC(=O)c1cnc2cc(C(F)(F)F)ccc2c1NCCCN1CCN(C)CC1 the results were MITF primary 9, TEAD-YAP inh 1, FBW7 activator 0 and GPR151 activ 1.
Screening O=C(CCn1c(=O)oc2ccccc21)NCc1ccccc1Cl returned MITF primary 3, TEAD-YAP inh 0, FBW7 activator 0 and GPR151 activ 0.
Screening COc1ccc2c(C)nc(N3CCC(NCCCOC(C)C)CC3)nc2c1 returned MITF primary 15, TEAD-YAP inh -2, FBW7 activator 0 and GPR151 activ -1.
For CCOC(=O)c1c(NC(=S)Nc2ccccc2)sc2c1CCC(C)C2 (centres undefined) the results were MITF primary -3, TEAD-YAP inh -7, FBW7 activator 0 and GPR151 activ 0.
`COc1ccc(CN2CCC(N3CCN(c4ccccc4)CC3)CC2)cc1OC` gave MITF primary 56*, TEAD-YAP inh 19, FBW7 activator 0, GPR151 activ -2, MITF confirm -6 and AlphaScreen intf2 -10.
For CC1CCN(CC(=O)N(C)C2(c3ccccc3Cl)CCCCC2=O)CC1 (centres undefined) the results were MITF primary 90*, TEAD-YAP inh -10, FBW7 activator 0, GPR151 activ 2, MITF confirm -18 and AlphaScreen intf2 6.
For O=C(Cc1ccccc1)N/N=C/c1cccc2ccccc12 the results were MITF primary 9, TEAD-YAP inh 1, FBW7 activator 0 and GPR151 activ 1.
O=C1NC(=O)C(=Cc2ccccc2I)C(=O)N1 was read as MITF primary 55*, TEAD-YAP inh -11, FBW7 activator 0, GPR151 activ 0, MITF confirm 2 and AlphaScreen intf2 10.
For C#CCN1C(=O)S/C(=C/c2cc(Cl)c(OCC(=O)O)c(OCC)c2)C1=O the results were MITF primary 19, TEAD-YAP inh 10, FBW7 activator 0 and GPR151 activ -1.
For CC1CCCC(C)N1C(=O)Cc1noc2ccccc12 (centres undefined) the results were MITF primary -2, TEAD-YAP inh -16, FBW7 activator 0 and GPR151 activ -1.
For C=CCn1c(SCC(=O)NCc2ccc3c(c2)OCO3)nc2scc(-c3ccccc3)c2c1=O the results were MITF primary 57*, TEAD-YAP inh 2, FBW7 activator 0, GPR151 activ -1, MITF confirm 12 and AlphaScreen intf2 9.
For CSc1ccccc1Nc1ncnc2c1cnn2-c1ccccc1 the results were MITF primary -3, TEAD-YAP inh -27, FBW7 activator 0 and GPR151 activ 2.
`COc1ccc(OC)c(-n2c(CNC(=O)c3cccs3)nnc2SCC(=O)Nc2cccc(C)c2)c1` gave MITF primary 62*, TEAD-YAP inh 11, FBW7 activator 0, GPR151 activ 0, MITF confirm -10 and AlphaScreen intf2 -7.
Screening CCOc1cccc(NC(=O)/C(C#N)=C\c2cccc(O)c2)c1 returned MITF primary 17, TEAD-YAP inh 0, FBW7 activator 0 and GPR151 activ -1.
C=CCOC(=O)COc1ccc2c(=O)c(Oc3ccc(OC)cc3)coc2c1 was read as MITF primary 75*, TEAD-YAP inh 7, FBW7 activator 0, GPR151 activ 0, MITF confirm 23 and AlphaScreen intf2 8.
`CCOc1ccccc1/C=N\NC(=O)c1ccco1` gave MITF primary 70*, TEAD-YAP inh -42, FBW7 activator 0, GPR151 activ 0, MITF confirm 2 and AlphaScreen intf2 9.
For CC(=O)Nc1ccc(C2=N/C(=C/c3cccc([N+](=O)[O-])c3)C(=O)O2)cc1 the results were MITF primary 58*, TEAD-YAP inh -2, FBW7 activator 0, GPR151 activ 0, MITF confirm 5 and AlphaScreen intf2 -11.
`O=C(C[n+]1cccc2ccccc21)c1ccc(-c2ccccc2)cc1` gave MITF primary 23, TEAD-YAP inh 6, FBW7 activator 0 and GPR151 activ -1.
COc1ccc(OC)c(CN2CCN(C3CCCC3)CC2)c1 was read as MITF primary 70*, TEAD-YAP inh 5, FBW7 activator 0, GPR151 activ -1, MITF confirm 4 and AlphaScreen intf2 7.
NC(=O)C1CCN(CC(=O)NCCc2ccccc2)CC1 was read as MITF primary 57*, TEAD-YAP inh 3, FBW7 activator 0, GPR151 activ 5, MITF confirm -4 and AlphaScreen intf2 -4.
`Clc1cccc(Cl)c1OCCCn1ccnc1` gave MITF primary 52*, TEAD-YAP inh -2, FBW7 activator 0, GPR151 activ 1, MITF confirm 1 and AlphaScreen intf2 1.
C=CCOc1ccc2c3c(c(=O)oc2c1C)CCC3 was read as MITF primary 54*, TEAD-YAP inh -27, FBW7 activator 1, GPR151 activ -2, MITF confirm 12 and AlphaScreen intf2 14.
Cc1nnc(NC(=O)CSc2nnc(CNC(=O)c3ccc(S(=O)(=O)N(C)C)cc3)n2-c2ccccc2)s1 was read as MITF primary 4, TEAD-YAP inh 7, FBW7 activator 0 and GPR151 activ 0.

Screening data from PubChem.
